CHX counter – Cycloheximide Counterscreen for Small Molecule Inhibitors of Shiga Toxin | AID 2314, 2010 | max response, % | 300,000 tested, 12% active | cell reporter, cycloheximide protein synthesis inhibition counterscreen; in the data active = max response mostly above about 13%, no sharp cut-off; inactive = mostly below about 14%; note: read at 38.3 µM for the half of the compounds with a filed dose; 0% is about no effect
LmPK inh – qHTS Assay for Inhibitors of Leishmania Mexicana Pyruvate Kinase (LmPK) | Potency, µM (titrated, usually from 57.5 µM), without a hit: at the top dose activity change, negative = inhibition, most hits filed as inhibitors | purified LmPK, Kinase-Glo ATP luminescence, 1 h | Q27686 | 290,000 tested, 0.37% active; note: potency is the fitted concentration of half-maximal effect; % is set by controls: 0 for no effect and ±100 for the full control effect
Target sequence (Q27686 whole entry, looked up): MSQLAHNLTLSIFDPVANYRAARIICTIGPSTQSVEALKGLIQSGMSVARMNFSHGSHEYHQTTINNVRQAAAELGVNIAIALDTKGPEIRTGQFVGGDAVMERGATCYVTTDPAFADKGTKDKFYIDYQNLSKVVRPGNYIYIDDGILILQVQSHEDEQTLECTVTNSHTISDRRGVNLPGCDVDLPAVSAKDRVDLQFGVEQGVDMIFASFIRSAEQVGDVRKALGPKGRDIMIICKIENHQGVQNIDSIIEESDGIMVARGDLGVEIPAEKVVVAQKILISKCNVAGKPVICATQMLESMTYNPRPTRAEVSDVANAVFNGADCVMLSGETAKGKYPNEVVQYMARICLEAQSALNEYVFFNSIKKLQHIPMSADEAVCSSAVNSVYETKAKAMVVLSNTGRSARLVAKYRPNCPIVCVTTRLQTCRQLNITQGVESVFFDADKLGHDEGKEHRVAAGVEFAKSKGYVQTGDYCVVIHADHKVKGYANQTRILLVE
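Screened at intermediate enzyme activity to detect both inhibitors and activators: LmPK at 0.1 nM, with a 0.5 nM enzyme column as activation reference. PEP 0.5 mM, ADP 0.1 mM; ATP detected by luminescence after 1 h.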
Giardia FBPA inh – qHTS Assay for Inhibitors of Fructose-1,6-bisphosphate Aldolase from Giardia Lamblia; purified Giardia FBPA; Potency, µM (titrated, usually from 59.6 µM), without a hit: at the highest dose activity, negative = inhibition, actives largely listed as inhibitors; 290,000 tested, 0.71% active; note: potency is the fitted concentration of half-maximal effect; % is set by controls: 0 for no effect and ±100 for the full control effect; nearly all actives have a fitted effect of over 55% in size
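Giardia FBPA (40 nM reagent) was preincubated 10 min at RT with compound (up to 57.5 uM final), then substrate plus GAPDH/TPI/NAD/arsenate coupling system with diaphorase/resazurin was added; resorufin fluorescence (525/598 nm) was read after 20 min.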
Shiga toxin inh – A qHTS for Small Molecule Inhibitors of Shiga Toxin | Vero cells, Shiga toxin protein synthesis inhibition reporter | inhibition, % at 38.7 µM | 290,000 tested, 9.2% active; in the data active = inhibition mostly above about 28%, no sharp cut-off; inactive = mostly below about 43%; note: 0% is about no effect
NS1 function inh – qHTS Assay for Inhibitors of Influenza NS1 Protein Function | Potency, µM (doses to about 46.1 µM), for the others: at the highest dose activity, positive = more growth | 270,000 tested, 0.4% active; calls by dose curve; note: potency is the fitted concentration of half-maximal effect; actives are rising curves; nearly all actives have a fitted effect of over 50% in size
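Growth recovery, yeast-based: influenza A NS1 expressed in S. cerevisiae causes slow growth, and suppressors are detected by OD600. The parent strain without NS1 is used as positive control.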
An asterisk follows results filed as active; ? = inconclusive; · = no result given; + = active, no number; [ ] = remark or other dose. Shown are actives, neighbours in structure and some others; about 14% of the full set was active somewhere. Unless noted, calls come from the whole dose curve; as a rule, active = well fitted curve in the direction sought with a large enough effect; inconclusive = small, poorly fitted or top-dose-only effect, or another doubt; inactive = no such curve, though single readings can be large; an effect the other way counts as inactive or inconclusive.

SMILES	CHX counter	LmPK inh	Giardia FBPA inh	Shiga toxin inh	NS1 function inh
O=C(NCc1ccccn1)c1nc(Cn2ccc([N+](=O)[O-])n2)no1	-2	-1%	-12%	-4	10%
C/C(CCN1CCc2nc(-c3ccccc3)c(-c3ccccc3)cc2C1)=N\OC[C@@H](O)[C@@H]1O[C@@H]2OC(C)(C)O[C@@H]2[C@H]1O	·	·	-1%[12.9 µM]	·	·
CCOC(=O)c1sc(N/N=C/c2ccc(N(C)C)cc2)nc1C	6	0%	17%	9	13%
COc1ccc(CC(C)CC(=O)Nc2ccc(OC)cc2)cc1 (centres undefined)	0	0%	-7%	-7	-8%
Cc1cc2nc(C3CCCN(C(=S)Nc4ccccc4)C3)[nH]c2cc1C (centres undefined)	35*	-2%	-2%	59	12%
COc1ncc2nc(-c3cccs3)c(=O)n(Cc3cccs3)c2n1	·	·	4%	·	·
CC(C)CCn1c(=O)[nH]c2ccccc21	-1	3%	6%	1	2%
CC(C)c1ccc(N2C(=O)CC(Sc3nc4ccccc4o3)C2=O)cc1 (centres undefined)	15*	2%	-26%	10	-5%
CCn1c(-c2ccc(-c3ccccc3)cc2)c[nH]c1=S	8	1%	4%	11	14%
Cc1ccc(Oc2ccc(/C=N/O)cn2)cc1	41*	0%	9%	91*	5%
CC(=O)Nc1ccc(SCC(=O)c2ccc(Br)s2)cc1	21*	6%	3%	37*	-37%
Cn1c(SCC(=O)N/N=C/c2cccs2)nc2ccccc21	12	-3%	-17%	3	-5%
Cc1cc(C)cc(N2C(=O)NC(=O)/C(=C\c3cccn3-c3ccccc3)C2=O)c1	14*	0%	4%	-4	7%
Cn1ccnc1SCC(=O)c1ccc([N+](=O)[O-])cc1	-2	-1%	-13%	22	4%
Cc1cc(=O)oc2cc(NC(=O)c3ccccc3OC(F)F)ccc12	30*	0%	·	115*	4%
COc1ccc(-c2cn3ccccc3n2)cc1[N+](=O)[O-]	67*	-27%	-4%	96*	-8%
CCCCC/C=C\C/C=C\C/C=C\CCCCC(=O)NC(C)C(=O)O (centres undefined)	·	·	1%	·	·
CSc1nsc(SCC(=O)Nc2ccc(Br)cn2)n1	28*	0%	-3%	78*	-8%
COc1ccc(-c2cc(=O)c3ccccc3o2)cc1	19*	-11%	-2%	52*	-40%
Cc1ccc([N+](=O)[O-])cc1N/C=C1\CCc2ccccc2C1=O	13*	-1%	?	52*	-4%
O=C(NC1CCCCC1)N1CCCc2ccccc21	-1	0%	0%	-2	-9%
Cc1cc(-c2csc(N)n2)c(C)n1C	6	-15%	?	24	19%
CC(=O)NCCN=Cc1sc2ccccc2c1O	40*	-5%	0%	68*	-29%
Cn1cccc1C(=O)OCc1csc(-c2ccccc2)n1	22*	14µM*	-8%	77*	-59%
Cc1cccc(C(=O)O/N=C(\N)c2ccc(Cl)cc2)c1	56*	0%	-2%	71*	-36%
SMILES	CHX counter	LmPK inh	Giardia FBPA inh	Shiga toxin inh	NS1 function inh
COc1cc(C(=O)NNC(=S)NC(=O)/C=C/c2ccccc2)cc(OC)c1OC	7	0%	21%	9	6%
Cc1nc(S/C(=C/c2ccc(-c3cc(Cl)ccc3C)o2)C(=O)O)n[nH]1	29*	0%	-30%	103*	5%
COC(=O)Nc1ccc(OCC(=O)N2CCOCC2)cc1	-1	-3%	4%	9	0%
CC1C(=O)N2CCCc3cc(NC(=O)CC(C)(C)C)cc1c32 (centres undefined)	-5	-2%	2%	11	11%
COc1ccccc1CC(=O)Nc1cc(C)ccn1	45*	-7%	9%	103*	2%
COCCn1nnnc1C(c1ccccc1)N1CCN(C(=O)c2ccco2)CC1 (centres undefined)	5	-6%	·	-5	-1%
CC1CN(C(=O)CSc2cn(CC(=O)N3CCOCC3)c3ccccc23)CC(C)O1 (centres undefined)	13	3%	9%	-3	-6%
COC(=O)c1cc(S(=O)(=O)N2CCN(Cc3ccccc3)CC2)c[nH]1	9	3%	-12%	-7	-13%
Cc1noc(C)c1-c1ccc2ncnc(NCc3ccc4c(c3)OCO4)c2c1	18	·	-8%	20	·
Cc1ccc(Cl)cc1NC(=O)C1CC1c1ccccc1 (centres undefined)	1	1%	-11%	·	-9%
O=C(CSc1n[nH]c(=O)n1Cc1ccco1)N1CCOCC1	16*	-1%	7%	-6	0%
O=C(/C=C\Nc1ccc2c(c1)OCO2)c1cccs1	6.9*	11µM*	-8%	66*	-37%
COc1ccccc1CNC(=O)C1CCN(S(=O)(=O)c2ccc(N3CCCC3=O)cc2)CC1	9	5%	·	-5	-7%
CC(=O)Nc1ccc(SCC(=O)c2cc(C)n(CC(F)(F)F)c2C)cc1	35*	8%	1%	71*	11%
COc1ccccc1C(=O)NCC(=O)OCc1csc(-c2ccccc2)n1	12	0%	0%	-29	-27%
O=S(=O)(Nc1ccc(-c2cn3ccsc3n2)cc1)c1ccc2c(c1)OCCO2	12	2%	14%	69*	2%
CCc1ccccc1NC(=O)N1CCCc2ccccc21	43*	0%	0%	59*	4%
O=C(OCC(=O)c1cccc2ccccc12)c1ccc(CO)cc1	42*	-2%	-25%	77*	-55%
CSc1ccccc1OCc1cc(C(=O)N2CCCC2c2nonc2C)no1 (centres undefined)	48*	6%	·	91*	-18%
COc1ccccc1CNc1ccc(N2CCCCC2)cc1	24	1%	?	45	-8%
O=C(CNS(=O)(=O)c1cccc(Cl)c1)OCc1csc(-c2ccccc2)n1	14	6%	-5%	-9	-56%
O=C(NCCc1ccccc1)c1cccc([N+](=O)[O-])c1	82*	0%	6%	+	-10%
O=C(O)C(Oc1ccc2cc(-c3ccc(Cl)cc3)c(=O)oc2c1)c1ccccc1 (centres undefined)	-3	-1%	23%	-4	?
O=C(N/N=C/c1cccc([N+](=O)[O-])c1)c1ccc(Br)cc1	-4	-2%	0%	9	4%
O=C(NCC(=O)N(c1ccccc1F)C(C(=O)NC1CCCC1)c1ccncc1)c1ccco1 (centres undefined)	-6	-2%	14%	-4	3%
COc1ccc(C(=O)Nc2ccc3c(c2)nc2n3CCSC2)cc1	45*	0%	-11%	86*	-5%
Cc1occc1-c1nnc(SCC(=O)Nc2nc(C(C)(C)C)cs2)o1	27*	-1%	1%	50*	7%
O=C(NC1=NCCS1)c1csc2ccccc12	39*	-30%	-1%	59*	-161%
CCCCNc1ncnc2c1cnn2-c1ccc(Cl)cc1	51*	1%	-14%	72*	-10%
CN(Cc1cccs1)C(=O)CCCc1c[nH]c2ccccc12	46*	0%	0%	73*	-19%
